In PubChem BioAssay (NCI):
About 83,000 compounds went through this panel and 20% of them were active in at least one assay; those are over-represented in the sample as a whole.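 How to read the values: 0–100, growth inhibition (40 = 60% inhibited); 0, no net growth; -100 to 0, cell death (-40 = 40% of starting cells died; -100 = all dead).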 Values without a mark were called inactive. Activity calls are given as the source filed them. Rule for the calls: active = growth percent below 10; inactive = the rest.

tested on: MDA-MB-468 breast; assay: NCI-60 one-dose screen, 48 h (100 = growth as untreated, 0 = no growth, -100 = all killed); settings: 10 µM unless noted

| SMILES | growth |
| --- | --- |
| COC(=O)[C@]12CC[C@@H](C)[C@H](C)[C@@H]1C1=CC[C@@H]3[C@@]4(C)C[C@@H](OC(C)=O)[C@H](O)[C@@](C)(CO)[C@@H]4[C@H](O)C[C@@]3(C)[C@]1(C)CC2 | -90.6% (active) |
| CC1=C/C(=C(\c2ccc(N(C)C)cc2)c2ccc([N+](C)(C)C)cc2)C=CC1=[N+](C)C | 70.6% |
| C[C@@H]1NC(=O)[C@H](Cc2ccccc2)N(Cc2cccnc2)C1=O | 108% |
| C/C(=N\O)c1ccc(NC(=O)CSc2nnc(-c3cc(-c4ccc(S(C)(=O)=O)cc4)nc4ccccc34)n2-c2ccccc2)cc1 | 92.6% |
| COc1cc(NC(=O)COc2cc(C)nc3ccc(OC)cc23)cc(OC)c1 | 76.3% |
| Nc1n[nH]c2cccc(C#Cc3cccc(C(=O)Nc4cc(CN5CCOCC5)cc(C(F)(F)F)c4)c3)c12 | 89.7% |
| CCCC(C)(C)COC(=O)c1cccc(N)c1 | 109% |
| CCOc1cc2ncc(C#N)c(Nc3ccc(F)c(Cl)c3)c2cc1NC(=O)/C=C/CN(C)C | -43.9% (active) |
| CS(=O)(=O)c1nccc(-c2c(-c3cccc(OCc4ccc(F)cc4)c3)nc3sccn23)n1 | -63.6% (active) |
| OCCCCc1nccc2c1[nH]c1ccccc12 | 92.9% |
| O=C(NC1CCN(Cc2ccccc2)CC1)c1cc(C(=O)NC2CCN(Cc3ccccc3)CC2)cc(C(=O)NC2CCN(Cc3ccccc3)CC2)c1 | 84.9% |
| COC(=O)[C@]12CC[C@@H](C)[C@H](C)[C@@H]1C1=CC[C@@H]3[C@@]4(C)C=C(O)C(=O)[C@@]5(C)COC(=C54)C[C@@]3(C)[C@]1(C)CC2 | -57.7% (active) |
| CCN(CC)CCNC(=O)c1ccc(-c2nc3ccc4[nH]ncc4c3c3c2CCCC3)cc1 | 17.4% |
| CCN(CC)N=Nc1nn(C(=O)Nc2ccc(Cc3ccccc3)cc2)c2ccc(Cl)cc12 | 101% |
| CC(=O)c1ccc(NC(=O)CSc2nnc(-c3cc(-c4ccc(Cl)cc4)nc4ccccc34)o2)cc1 | 115% |
| OC[C@@H](O)C(O[C@@H]1O[C@H](CO)[C@H](O)[C@H](O)[C@H]1O)[C@H](O)[C@@H](O)CO (stereo not given in full) | 94.7% |
| O=C(Nc1ccccc1)Oc1ccccc1-c1ccccc1 | 101% |
| Cc1c2ccncc2c(C)c2c1c1ccccc1n2CCCCCC(=O)O | 86.3% |

| SMILES | growth |
| --- | --- |
| COc1ccc(-c2cs/c(=N\N=C\c3ccc(O)cc3O)n2/N=C/c2ccc(O)cc2O)cc1 | -23.3% (active) |
| CCOC(=O)c1cn2c3c(cc(F)cc3c1=O)C(CC)c1ccccc1C2 (stereo not given) | 99.4% |
| O=C(CCCCCCN1CC(=O)N2[C@@H](c3cc(F)cc(F)c3)c3[nH]c4ccccc4c3C[C@H]2C1=O)NO | 50.4% |
| COc1cc(-c2c(C#N)c(-c3cccs3)nc3c2c(-c2ccccc2)nn3-c2ccccc2)ccc1O | 95.4% |
| O=[N+]([O-])c1ccccc1C(O)Cc1ccc2ccccc2n1 (stereo not given) | 79.7% |
| O=C(O)/C=C(\c1nc2ccc([N+](=O)[O-])cc2[nH]1)c1cc(Cl)ccc1O | -2.53% (active) |
| COc1ccc(COC(C)=O)cc1 | 108% |
| NC(N)=NC(N)=Nc1ccccc1-c1ccccc1 | 109% |
| COc1cc(/C=C2\C(=O)Nc3ccccc32)ccc1OCc1ccc(F)cc1 | 102% |
| COc1ccc(C(=O)CSc2nc(-c3cc(OC)ccc3OC)cc(-c3ccc(Cl)cc3)c2C#N)cc1 | 25.8% |
| CCc1cc2c(c3ccc(C(=O)CBr)cc13)CCCC2 | 111% |
| Cc1ccc2c(c1)Sc1c(ccc3ccccc13)N2 | 86.6% |
| Cc1nc([N+](=O)[O-])c(Sc2nncc(-c3ccccc3)n2)n1C | 29.5% |
| CCOC(=O)C1=NN(c2ccccc2)C(=O)/C1=C\N1C(=O)CC(=O)NC1=S | 114% |
| NS(=O)(=O)c1ccc(Nc2nc(N/N=C/C=C/c3ccccc3)nc(Nc3ccccc3)n2)cc1 | 15.6% |
| C=C1C(=O)O[C@H]2[C@H]1CC/C(Cn1cc(-c3cc(C(F)(F)F)cc(C(F)(F)F)c3)nn1)=C\CC[C@@]1(C)O[C@@H]21 | -56.7% (active) |
| COc1ccc(C2C=C(c3ccc(Cl)cc3)N=C3SC=CN32)c(Br)c1 (stereo not given) | 61% |
